Screening results from PubChem BioAssay.
TexasRed fluor – alters Texas Red total fluorescence, flagging assay interference | TRb/SRC2 Texas Red total fluorescence interference | Potency, µM (highest dose often 106 µM), without a hit: top-dose fluorescence change, negative = quenching | actives 0.29% (n = 280,000); active means well fitted curve in either direction with a large enough effect; inconclusive means small, poorly fitted or top-dose-only effect
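Flags fluorescent or light-absorbing compounds by total fluorescence, S + 2P, at 555 nm excitation and 632 nm emission. Mixture: 20 nM Texas Red SRC2 peptide, 0.6 uM human TRb LBD, 1 uM T3, 5% DMSO; compound exposure 5 h at ambient temperature.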
Tau fluor counter – counter-screen for tau fibril formation inhibitors | actives 0.93% (n = 280,000) | tau K18 P301L Alexa594 fluorescence, heparin fibrillization | Potency, µM (titrated, usually from 57.7 µM), for inactives: top-dose activity change, negative = decrease | AID 1463; further: nearly all actives have a fitted effect of over 55% in size
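Human tau K18 P301L (15 uM unlabeled, 0.24 uM Alexa 594-labeled) in 100 mM sodium acetate pH 7 with 20 uM heparin, 6 hr at 37 C. ThT 30 uM added, 1 hr ambient; Alexa 594 FP and total fluorescence read at 555/632 nm.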
Tau ThT inhib – blocks human tau fibril formation measured by thioflavin T | P10636 | recombinant tau K18 P301L (four-repeat tau fragment), heparin-induced fibrillization, ThT fluorescence | Potency, µM (doses to about 57.4 µM), for the others: at the highest dose activity, negative = inhibition, most hits filed as inhibitors | actives 2.1% (n = 270,000); further: nearly all actives have a fitted effect of over 55% in size
Target sequence (P10636 561-689 P618L limits assumed): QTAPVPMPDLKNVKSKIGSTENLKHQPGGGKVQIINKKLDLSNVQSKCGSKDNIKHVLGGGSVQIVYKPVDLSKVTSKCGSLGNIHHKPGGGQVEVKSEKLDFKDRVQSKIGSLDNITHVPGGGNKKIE
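K18 P301L tau (15 uM + 0.24 uM Alexa 594-tagged), heparin 20 uM, NaOAc pH 7, 6 h 37 C; ThT 30 uM, 1 h RT, ex 450/em 510 nm.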
Tau fibril FP – tau fibrillization inhibition (FP); Potency, µM (series often up to 57.7 µM), for the others: top-dose activity, negative = inhibition, hits mostly inhibitors; actives 0.39% (n = 280,000); K18 P301L tau heparin fibrillization, Alexa594 FP, 6 h; P10636; further: nearly all actives have a fitted effect of over 55% in size
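Human tau K18 […] P301L fragment, 15 uM unlabeled plus 0.24 uM Alexa 594-labeled tau (final), with compound and 20 uM heparin in 100 mM sodium acetate pH 7; 6 hr at 37 C, then Alexa 594 FP read.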
TRb-SRC2 inh – inhibitors of human thyroid hormone receptor beta-SRC2 interaction. TRbeta-SRC2 peptide binding, fluorescence polarization; receptor liganded with 1 µM T3. AID 1469. Potency, µM (titrated, usually from 106 µM), inactives show top-dose activity change, negative = inhibition, actives largely listed as inhibitors. P10828. actives 0.065% (n = 280,000);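 further: plate controls were bound peptide for no effect and peptide without receptor for full effect; nearly all actives have a fitted effect of over 50% in size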
Target sequence (P10828 whole entry, looked up): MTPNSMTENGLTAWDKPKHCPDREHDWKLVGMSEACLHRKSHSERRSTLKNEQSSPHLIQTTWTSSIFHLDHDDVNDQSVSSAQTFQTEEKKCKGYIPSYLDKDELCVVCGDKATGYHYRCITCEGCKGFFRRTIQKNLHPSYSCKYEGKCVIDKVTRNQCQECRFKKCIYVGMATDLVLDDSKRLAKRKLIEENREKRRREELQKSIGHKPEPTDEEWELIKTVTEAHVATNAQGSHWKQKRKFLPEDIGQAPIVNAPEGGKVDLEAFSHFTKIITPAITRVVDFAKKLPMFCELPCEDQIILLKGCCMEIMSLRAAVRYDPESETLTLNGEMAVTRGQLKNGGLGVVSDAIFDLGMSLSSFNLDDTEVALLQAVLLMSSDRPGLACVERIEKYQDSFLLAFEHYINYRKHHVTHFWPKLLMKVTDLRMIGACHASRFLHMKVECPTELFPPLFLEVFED
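Human TRb ligand-binding domain (0.6 uM) is mixed with 20 nM Texas Red SRC2 peptide and 1 uM T3; after compound addition and 5 hr at ambient temperature, polarization is measured and normalized to unbound and bound controls.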
Active calls of the source: *; ? = inconclusive; . = not tested or not shown; ! = not confirmed by another sample; [ ] = remark or other dose. The list is not random: actives were taken first. Their share in the collection is about 3.1%. Unless noted, the call rests on the fitted dose curve; in most records, active means well fitted curve in the direction sought with a large enough effect; inconclusive means small, poorly fitted or top-dose-only effect, or another doubt; inactive means no such curve, though single readings can be large; an effect the other way counts as inactive or inconclusive. Unless noted, on the % scale 0 is the no-effect control and ±100 the full control effect; potency means the concentration at half of the fitted maximal effect.

SMILES	TexasRed fluor	Tau fluor counter	Tau ThT inhib	Tau fibril FP	TRb-SRC2 inh
CN1C(=O)C(=Cc2sc(=O)n(-c3ccccc3)c2N2CCCCC2)C(=O)N(C)C1=O	-7%	-16%	25µM*	-16%	6%
N=C(N)c1c(O)n(C2CCCCC2)c(=O)n(C2CCCCC2)c1=O	-1%	?	0%	28µM*	4%
c1ccc(C2CC2)c(OCC2=NCCN2)c1	45µM*![fluorescent]	-1%	1%	6%	?
CCOc1ccc(C(C)(C)COCc2cccc(Oc3ccccc3)c2)cc1	0%[201 µM]	.	.	.	0%[201 µM]
CSc1nc(N)c(N=Nc2ccc([As](=O)(O)O)cc2)c(=O)[nH]1	-9%	?	20µM*	-9%	-5%
O=C1C(Cl)=C(Cl)C(=O)C(Cl)=C1Cl	-10%	14µM*[quencher]	1.4µM*	1.4µM*	-3%
O=C1NC(=O)N(Cc2ccc(F)cc2)C(=O)/C1=C\C=C\c1ccco1	7%	.	.	.	6%
CCCCN1C(=O)/C(=C\c2ccco2)C(=O)N(CCc2ccccc2)C1=O	28µM*[fluorescent]	-9%	?	1%	?
CCCSP(=O)(OCC)Oc1ccc(Br)cc1Cl (stereo not drawn)	4%[201 µM]	.	.	.	7%[201 µM]
O=C(Nc1ccccc1)Nc1ccnc(Cl)c1	-1%[201 µM]	.	.	.	6%[201 µM]
CN1C(=O)NC(=O)/C(=C/c2ccc([N+](=O)[O-])s2)C1=O	-19%	?	.	28µM*	-3%
COCCNC(=O)c1c(NC(=O)c2ccco2)n(Cc2ccccc2)c2nc3ccccc3nc12	-5%	?	14µM*	?	-24%
Nc1ccccc1C(=O)OCC(=O)N1CCc2ccccc21	-3%	-14%	?	9%	0%
O=C1NC(=O)N(Cc2cccs2)C(=O)/C1=C/c1ccc(N2CCOCC2)cc1	-2%	-25%	?	-7%	2%
NS(=O)(=O)c1ccc(N=Nc2c(O)[nH]c(=S)[nH]c2=O)cc1	-24%	-13%	5.6µM*	-4%	-1%
CC(C)[C@@]1(NC(=O)[C@@H]2C[C@H]3c4cccc5[nH]cc(c45)C[C@@H]3N(C)C2)O[C@]2(O)[C@H]3CCCN3C(=O)[C@H](Cc3ccccc3)N2C1=O	-15%[53 µM]	.	.	.	-2%[53 µM]
O=C1C=C2C(=CCOC2O)O1 (stereo not drawn)	3%[201 µM]	-19%	2.2µM*	2µM*	5%[201 µM]
O=C(OCC(=O)c1ccc([N+](=O)[O-])cc1)/C(=C/c1ccc(Cl)cc1)NC(=O)c1ccccc1	-3%	-14%	28µM*	?	1%
c1ccc2c(c1)oc1ccccc12	0%[201 µM]	.	.	.	7%[201 µM]
O=c1[nH]c(=S)[nH]c(O)c1N=Nc1ccc2c(c1)OCCO2	-6%	-18%	2.2µM*	-13%	-1%
CCCSC(=O)N(CCC)CCC	5%[201 µM]	.	.	.	4%[201 µM]
CN1CCN(c2ccc(N)cc2)CC1	0%	?	25µM*	?	-16%
COc1cc2c(cc1O)C[C@H]1c3c(cc(O)c(OC)c3-2)CCN1C	-2%[53 µM]	.	.	.	1%[53 µM]
CCc1ccc(N2NC(=O)/C(=C/C=C/c3ccco3)C2=O)cc1	1%	10µM*[quencher]	8.9µM*	?	10%
Nc1nc(N)nc(Cl)n1	3%[201 µM]	.	.	.	1%[201 µM]
SMILES	TexasRed fluor	Tau fluor counter	Tau ThT inhib	Tau fibril FP	TRb-SRC2 inh
O=C(Nc1ccc2nc(-c3cccs3)c(-c3cccs3)nc2c1)NC1CC1	3%	?	?	22µM*	1%
CCOC(=O)Nc1cccc(OC(=O)Nc2ccccc2)c1	-2%[201 µM]	.	.	.	-2%[201 µM]
Cc1[nH]n(-c2ccccc2)c(=O)c1C(c1ccc([N+](=O)[O-])cc1)c1c(C)[nH]n(-c2ccccc2)c1=O	0.35µM*[quencher]	-9%	-7%	2%	0%[53 µM]
Clc1ccc(C2(Cn3cncn3)CC(Br)CO2)c(Cl)c1 (stereo not drawn)	0%[201 µM]	.	.	.	3%[201 µM]
CCCCC(CC)C(=O)Cl (stereo not drawn)	-4%[201 µM]	.	.	.	-1%[201 µM]
COCCCNC(=O)c1c(NC(=O)c2ccccc2Cl)n(Cc2ccccc2)c2nc3ccccc3nc12	1%	-11%	4%	5%	1%
CCc1ccc(-n2nc(C)c3c(C(=O)NCCc4ccc(OC)c(OC)c4)cc(C)nc32)cc1	2%	-29%	?	2%	3%
COc1ccc(C(=O)Nc2ccc(S(=O)(=O)N(Cc3ccccc3)c3ccccc3)cc2)cc1	-3%	?	?	16µM*	8%
CCOP(=O)(OCC)OP(=O)(OCC)OCC	-1%[201 µM]	.	.	.	6%[201 µM]
Cn1ncnc2c(=O)n(C)c(=O)nc1-2	-3%	-11%	11µM*	?	?
O=C1NC(=O)N(Cc2ccccc2Cl)C(=O)/C1=C/N1CCOCC1	-5%	-23%	18µM*	?	-5%
O=C1NC(=O)N(c2ccccc2)C(=O)/C1=C\C=C\c1ccccc1	-4%	-22%	11µM*	?	4%
OC(Cn1cncn1)(c1ccc(F)cc1)c1ccccc1F (stereo not drawn)	1%[201 µM]	.	.	.	4%[201 µM]
c1ccc(SSc2ccccc2)cc1	1%	-19%	25µM*	13µM*	-3%
CN(C)c1ccc(NC(=O)c2sc3nc4c(cc3c2N)N2CCC4CC2)cc1	14µM*[quencher]	?	?	-7%	-8%
CCCCN1C(=O)/C(=C/c2ccc(N(C)C)cc2)C(=O)N(Cc2ccco2)C1=O	40µM*[fluorescent]	-11%	?	-12%	?
COP(=O)(OC)OC(Br)C(Cl)(Cl)Br (stereo not drawn)	-10%[201 µM]	.	.	.	-4%[201 µM]
COc1ccc2c(c1)NP(=S)(Oc1ccccc1)N2 (stereo not drawn)	-4%	?	8.9µM*	?	5%
O=C1NC(=O)N(c2ccccc2)C(=O)/C1=C\c1ccc([N+](=O)[O-])s1	-3%	?	.	?	9%
